Data on 61 compounds can be found in PubChem BioAssay AID2023 (NMMLSC, 2009).

Among all 320,000 compounds or so, about 1,100 (0.34%) were called active. The list comes from a sample in which actives are over-represented; it also holds similar structures and randomly drawn compounds. Values without a mark were called inactive.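 How the source made its calls: active means GFP response vs DMSO above a set limit, about the screen mean plus 3 SD (cut at about 150% in these data); inconclusive means under 70 cell events counted for the yeast strain; inactive means the rest.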

The nature of this assay: TOR pathway LAP4-GFP level changes – S. cerevisiae, multiplex flow cytometry, MLPCN library, primary screen (AID 2023). Conditions: 3 h, at 10 µM, hits give high values, median GFP as percent of DMSO wells. For orientation: A flow cytometer gives signals particle by particle.
As for `O=C(NC1CCCCC1)c1ccc(-c2ccc(Cl)cc2)o1`, the GFP response vs DMSO was 118%. The value for `CC(=O)Nc1ccc(N2C(=O)CC(Sc3nccc(C)n3)C2=O)cc1` (stereo unspecified) was 89.5%; that for `CCOC(=O)CCC(=O)OCC(=O)NC(C)C1CC2CCC1C2` (stereo unspecified) was 100%; that for `COc1cccc(C(=O)Nc2nc3ccc(S(C)(=O)=O)cc3s2)c1` was 103%. The value for `COc1ccc2c(c1)O/C(=C\c1ccccc1O)C2=O` was 108%. The value for `CC(C)[C@@H]1COC(c2cccc(C3=N[C@H](C(C)C)CO3)c2)=N1` was 163% (active); that for `O=C(Cc1ccccc1)NC(=S)Nc1ccc(N2CCCCC2)cc1` was 111%; that for `Cn1c(SCC(=O)Nc2cccc(NC(=O)c3cccs3)c2)nnc1-c1ccncc1` was 94.8%. Consider `O=C(c1ccc(N2CCOCC2)c([N+](=O)[O-])c1)N1CCN(c2ccccc2F)CC1`, for which the GFP response vs DMSO is 96%. On to `CN(c1cccc(NC(=O)Nc2ccc(Cl)cc2)c1)S(C)(=O)=O`, for which the GFP response vs DMSO was 107%.

On to `COc1cccc(C(=O)c2cc3ccc(O)cc3oc2=O)c1`, for which the GFP response vs DMSO is 121%. Then `Cc1cc(NC(=O)CCN2CCN(Cc3ccccc3)CC2)ccc1Br`, with 83.3%; and `COc1ccc(C)cc1NC(=O)CSc1cccc[n+]1[O-]`, with 99.3%. The value for `CCN(CC)c1ccc(S(=O)(=O)N2CCCCC2)cc1NC(=O)C1=COCCO1` was 99.6%; that for `COc1ccc(CN2CN(C(C)C)CSC2=S)cc1` was 162% (active); that for `CCCCNc1c(-c2cccc(Sc3ccc(OC)cc3)c2)nc2ccccn12` was 151% (active).

As to `O=C(/C=C/Sc1ncn[nH]1)c1ccc(Cl)cc1`, the GFP response vs DMSO was 219% (active). Then `CCc1noc(C)c1C(=O)Nc1nc(-c2ccccc2)cs1`, with 115%. The value for `Cc1ccc2cccc(S(=O)(=O)N3CCN(c4ccccc4F)CC3)c2n1` was 110%; that for `Cc1ccn(-c2cccc(-n3ccc(C)n3)n2)n1` was 100%; that for `CC(=O)c1c(C)n([O-])c2ccccc2[n+]1=O` was 99.9%.

For `Oc1ccc2ccccc2c1N=Nc1nccs1`, the GFP response vs DMSO was 165% (active).

For `O=C(Nc1ccccc1)c1nnsc1S(=O)(=O)c1ccc(Cl)cc1`, the GFP response vs DMSO is 187% (active). The value for `Nc1cc(N)nc(SCc2cccc(F)c2)n1` was 97.2%; that for `COc1ccc(-n2c(C)cc(C(=O)CN3C(=O)NC4(CCc5ccccc54)C3=O)c2C)cc1` (stereo unspecified) was 96.4%; that for `O=C(NNC(=S)NC(=O)c1cn(-c2ccccc2)nc1-c1ccccc1)c1ccncc1` was 159% (active).

As to `O=C(O[C@@H]1[C@H](Cc2ccccc2)NS(=O)(=O)[C@H]2C[C@@H]3C=C[C@]12O3)c1ccccc1Br`, the GFP response vs DMSO is 97.1%. Then `O=C(O)CN1c2cccc3cccc(c23)S1(=O)=O`, with 92.9%. Then `OC(CNCCc1ccc(Cl)cc1Cl)COc1ccccc1` (stereo unspecified), with 93.6%; and `O=C(Nc1cccc(Cl)c1Cl)c1ccccc1NC(=O)C1CC=CCC1C(=O)O` (stereo unspecified), with 67.7%. On to `CC(=O)Nc1ccc(Nc2nc3c(S(=O)(=O)c4ccc(C)c(C)c4)nnn3c3ccccc23)cc1`, for which the GFP response vs DMSO is 89.9%.

Take `Cc1cc(O)c(Sc2ccccc2)c(=O)o1`: the GFP response vs DMSO was 109%. Then `Cc1cc(C)nc(S/C=C/C(=O)c2ccccc2)n1`, with 239% (active). For the compound `O=C(NCCc1ccccc1Cl)C1CCC(=O)N(CCCc2ccccc2)C1` (stereo unspecified), the GFP response vs DMSO was 87.4%. Then `COc1ccccc1N(CCOc1ccccc1)S(=O)(=O)c1ccccc1`, with 103%. Then `O=C(c1ccccc1)c1ccc(C(=O)N2CCN(c3ccccc3)CC2)cc1`, with 78.1%. Then `Cc1ccc(C2CCN(C(=S)Nc3cccc(Cl)c3)C2)cc1` (stereo unspecified), with 158% (active); and `COc1ccccc1CNC(=O)CN1CCC(n2cnc3cc(F)ccc32)CC1`, with 97.5%; and `Cc1nc([N+](=O)[O-])nn1C12CC3CC(CC(Br)(C3)C1)C2`, with 109%.

Turning to `C#CCOCCOCCOCCNc1nc(N2CCN(C(=O)CCCCCCCCCCNC(=O)Cn3cc(CCCCCN)nn3)CC2)nc(N2CCN(C(=O)CCCCCCCCCCNC(=O)[C@H](CO)n3cc(CCCSC)nn3)CC2)n1`, the GFP response vs DMSO is 118%.

Consider `Cc1cc(=O)n2nc(N3CCCC(C(=O)NCCC4=CCCCC4)C3)sc2n1` (stereo unspecified), for which the GFP response vs DMSO is 196% (active).

In the case of `CC(C)(C)OC(=O)C[C@@H]1C/C=C\C[C@@H](CC(=O)N[C@H](CO)Cc2ccccc2)C(=O)NC[C@@H](c2ccccc2)OC1=O`, the GFP response vs DMSO was 83%.

As for `COc1ccc(C(=O)NC(=S)NNC(=O)CCc2ccccc2)cc1`, the GFP response vs DMSO was 195% (active).

Turning to `C[C@@H](CN1CCC[C@H]1CN1C(N)=NC[C@@H]1Cc1ccccc1)N1C[C@@H](Cc2ccccc2)N(CCCC2CCCC2)C1=N`, the GFP response vs DMSO is 96.6%. Then `Cc1onc(-c2c(F)cccc2Cl)c1C(=O)OCC(=O)N1C(C)CCCC1C` (stereo unspecified), with 107%; and `COc1cccc(CCNC(=O)COc2cccc3c2OC(C)(C)C3)c1`, with 113%. The value for `CCn1c(SCCC(C)C)nnc1-c1c[nH]c2ccccc12` was 169% (active); that for `COc1ccc(C)cc1NC(=O)CN(C)S(=O)(=O)c1ccc2c(c1)n(C)c(=O)c(=O)n2C` was 94.1%. The value for `Cc1ccc(CS(=O)Cc2ccc(C(=O)N3CCOCC3)o2)cc1` (stereo unspecified) was 103%. On to `Cc1cccc(NC(=O)CSc2nnc(CCNC(=O)OC(C)(C)C)o2)c1C`, for which the GFP response vs DMSO was 95.1%. Regarding `CC(NC(=O)COc1cccnc1[N+](=O)[O-])c1ccc(Cl)cc1Cl` (stereo unspecified), the GFP response vs DMSO was 116%. The value for `CC1=NNC(=O)C1Cc1c(Cl)cccc1Cl` (stereo unspecified) was 98.6%; that for `O=C(OC1CCOC1=O)c1cccc(S(=O)(=O)Nc2ccc(F)cc2)c1` (stereo unspecified) was 95.1%. Consider `CCCC(=O)Nc1ncnc2c1ncn2[C@@H]1O[C@@H]2OP(=O)(O)OC[C@H]2[C@H]1OC(=O)CCC`, for which the GFP response vs DMSO was 103%.

For `C=CCC1(CC=C)CCCN1C(=O)CC1C(=O)NCCN1Cc1ccccc1OC` (stereo unspecified), the GFP response vs DMSO was 93%.

On to `Nn1c(Cc2cccc3ccccc23)nnc1SCC(=O)N1CC(=O)Nc2ccccc21`, for which the GFP response vs DMSO is 99.1%.

In the case of `CCCCNc1c(-c2ccc(OC)c(Sc3ccc(OC)cc3)c2)nc2ccc(Cl)cn12`, the GFP response vs DMSO was 141%. Then `CCCc1[nH]nc2c1C(c1ccc(OC(=O)c3ccco3)cc1)C(C#N)=C(N)O2` (stereo unspecified), with 93.3%; and `O=C(/C=C/c1ccc(Cl)c([N+](=O)[O-])c1)c1cccnc1`, with 236% (active). The value for `CN/C(=C\[N+](=O)[O-])NCCSCc1csc(CN(C)C)n1` was 95.9%. The value for `CCC(=O)N1CCC(C(N)=O)(N2CCCCC2)CC1` was 95.6%.
